Experimental data as given in the supplement of paper PMC10849652.
The full data set covers some 7,900 targets. This sample favours those with a hit. About 0.6% of all pairs of compound and target were hits.

Assays:
Test in all cases: log2 fold change, soluble protein after heating vs DMSO (PISA); higher = thermal stabilisation; K562 cells, 10 uM, 30 min; active = over 0.2 and 3.5 SD of the protein, either way, in both replicates (recomputed)
[1] = compound: CC1=C(C=C(C=C1)NC(=O)C2=CC(=CC=C2)C(C)(C)C#N)NC3=CC4=C(C=C3)N=CN(C4=O)C
How it was run: (§1)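 K562 cells at 2×10^6 cells/mL were exposed to 10 μM compound for 30 min, then aliquots were heated for 3 min across 48°C-58°C, pooled, and extracted in PBS containing 0.5% NP-40 at 4°C. The supernatant after 21,000xg for 90 min was taken as soluble protein and measured by TMTpro 16plex LC-MS/MS with channel sums equalised. Thermal stability is reported relative to control samples, with values from duplicates. Fold changes are given on a log2 scale.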

[2] = compound: CC1=C(C=C(C=C1)NC(=O)C2=CC(=CC=C2)N(C)C)NC(=O)C3=CC=C(C=C3)O
How it was run: as §1

[3] = compound: CC1=CC=C(C=C1)SC2=C3C=C(SC3=CN=C2)C(=O)N
How it was run: as §1

[4] = compound: CC1=NC(=CC=C1)C2=C(N=C(N2)C(C)(C)C)C3=CC4=NC=CN=C4C=C3
How it was run: as §1

Nexturastat A = compound: CCCCN(Cc1ccc(C(=O)NO)cc1)C(=O)Nc1ccccc1 [Nexturastat A]
How it was run: as §1

vemurafenib = compound: CCCS(=O)(=O)Nc1ccc(F)c(C(=O)c2c[nH]c3ncc(-c4ccc(Cl)cc4)cc23)c1F [vemurafenib]
How it was run: as §1

[5] = compound: CCCS(=O)(=O)Nc1ccc(F)c(C(=O)c2c[nH]c3ncc(Cl)cc23)c1F
How it was run: as §1

[6] = compound: CCCc1cc(C)[nH]c(=O)c1CNC(=O)c1cc(-c2ccnc(N3CCN(C)CC3)c2)cc2c1cnn2C(C)C
How it was run: as §1

givinostat = compound: CCN(CC)Cc1ccc2cc(COC(=O)Nc3ccc(C(=O)NO)cc3)ccc2c1 [givinostat]
How it was run: as §1

barasertib = compound: CCN(CCCOc1ccc2c(Nc3cc(CC(=O)Nc4cccc(F)c4)[nH]n3)ncnc2c1)CCOP(=O)(O)O [barasertib]
How it was run: as §1

[7] = compound: CC[C@@H]1C(=O)N(C)c2cnc(Nc3ccc(C(=O)NC4CCN(C)CC4)cc3OC)nc2N1C1CCCC1
How it was run: as §1

volasertib = compound: CC[C@@H]1C(=O)N(C)c2cnc(Nc3ccc(C(=O)N[C@H]4CC[C@H](N5CCN(CC6CC6)CC5)CC4)cc3OC)nc2N1C(C)C [volasertib]
How it was run: as §1

[8] = compound: CC[C@H](C)N1C=C(C2=C(C=C(C=C21)C3=CN=C(C=C3)N4CCNCC4)C(=O)NCC5=C(C=C(NC5=O)C)C)C
How it was run: as §1

epoxomicin = compound: CC[C@H](C)[C@@H](C(=O)N[C@@H]([C@@H](C)O)C(=O)N[C@@H](CC(C)C)C(=O)[C@]1(CO1)C)NC(=O)[C@H]([C@@H](C)CC)N(C)C(=O)C [epoxomicin]
How it was run: as §1

[9] = compound: CCn1c(C(=O)N(C2CC2)C2CC2)cc2c3c(ncn3C)c(Nc3cc(C)n(C)n3)nc21
How it was run: as §1

[10] = compound: CCn1cc(-c2ccnc3[nH]c(-c4cccc(CN(C)C)c4)cc23)c(-c2ccc(NC(=O)N(C)C)cc2)n1
How it was run: as §1

[11] = compound: CN(C)CC(=O)Nc1ccc2[nH]c(=O)c3ccccc3c2c1
How it was run: as §1

rosiglitazone = compound: CN(CCOC1=CC=C(C=C1)C[C@H]2C(=O)NC(=O)S2)C3=CC=CC=N3 (racemic) [rosiglitazone]
How it was run: as §1

[12] = compound: CN1C2=C(C3=C1C(=O)N(N=C3)CC4=CC(=CC=C4)N)SC(=C2)S(=O)C
How it was run: as §1

[13] = compound: CN1CCC(CNc2ccc3ncc(-c4cccc(OC(F)(F)F)c4)n3n2)CC1
How it was run: as §1

Measured: log2 fold change

ACSL3 (UniProt O95573)
inactive: [1] 0.005 | [2] -0.051 | [3] 0.1 | [4] 0.029 | Nexturastat A 0.008 | vemurafenib 0 | [5] 0.038 | [6] -0.016 | givinostat 0.032 | barasertib 0.039 | [7] -0.062 | [8] 0.022 | epoxomicin 0.048 | [9] -0.049 | [10] -0.042 | [11] 0.024 | [12] -0.036 | [13] -0.1
active: volasertib -0.23 | rosiglitazone 0.642

APOBEC3G (UniProt Q9HC16)
inactive: [1] -0.019 | [2] 0.069 | [3] -0.064 | [4] -0.014 | Nexturastat A 0.172 | vemurafenib 0.069 | [5] -0.083 | [6] 0.051 | givinostat 0.129 | barasertib 0.019 | [7] 0.267 | volasertib -0.008 | [8] 0.051 | epoxomicin -0.146 | [9] 0.006 | [11] -0.148 | rosiglitazone -0.115 | [12] 0.025

ADAM15 (UniProt Q13444)
inactive: [1] -0.045 | [2] 0.056 | [3] 0 | [4] -0.14 | Nexturastat A -0.016 | vemurafenib -0.022 | [5] 0.007 | givinostat 0.308 | barasertib -0.043 | volasertib -0.103 | [8] -0.02 | epoxomicin 0.034 | [9] -0.177 | [10] -0.001 | [11] 0.066 | rosiglitazone -0.099 | [12] -0.028 | [13] -0.016

ALKBH4 (UniProt Q9NXW9)
inactive: [1] 0.071 | [2] -0.008 | [3] -0.015 | [4] 0.019 | Nexturastat A -0.125 | vemurafenib -0.048 | [5] 0.032 | [6] -0.015 | givinostat -0.05 | barasertib -0.016 | [7] -0.064 | volasertib -0.263 | epoxomicin 0.117 | [9] -0.02 | [10] -0.023 | [11] 0.056 | rosiglitazone 0.037 | [12] -0.077 | [13] -0.082

ADD3 isoform 2 (UniProt Q9UEY8)
Sequence of UniProt Q9UEY8 (Q9UEY8 whole entry, looked up): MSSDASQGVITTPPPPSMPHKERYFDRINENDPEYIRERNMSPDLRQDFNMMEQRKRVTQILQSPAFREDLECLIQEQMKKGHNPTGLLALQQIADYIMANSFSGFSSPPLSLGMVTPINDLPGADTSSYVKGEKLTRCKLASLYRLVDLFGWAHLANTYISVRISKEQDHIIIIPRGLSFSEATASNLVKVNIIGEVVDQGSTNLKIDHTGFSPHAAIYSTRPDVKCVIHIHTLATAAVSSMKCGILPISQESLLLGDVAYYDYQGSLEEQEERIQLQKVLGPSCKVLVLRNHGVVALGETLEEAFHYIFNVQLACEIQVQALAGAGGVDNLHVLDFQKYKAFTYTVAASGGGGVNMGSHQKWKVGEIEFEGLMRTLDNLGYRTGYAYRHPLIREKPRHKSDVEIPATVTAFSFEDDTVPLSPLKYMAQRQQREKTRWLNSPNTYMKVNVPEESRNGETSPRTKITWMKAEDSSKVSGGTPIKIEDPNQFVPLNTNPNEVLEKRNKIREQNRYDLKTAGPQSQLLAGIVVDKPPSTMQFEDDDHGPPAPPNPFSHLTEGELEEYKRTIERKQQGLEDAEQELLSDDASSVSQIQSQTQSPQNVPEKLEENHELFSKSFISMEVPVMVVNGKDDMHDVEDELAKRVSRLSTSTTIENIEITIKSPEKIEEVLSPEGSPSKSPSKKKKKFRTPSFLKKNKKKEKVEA
inactive: [1] 0.034 | [2] -0.021 | [3] -0.08 | [4] -0.017 | Nexturastat A -0.029 | vemurafenib 0.059 | [5] 0.014 | [6] -0.017 | [7] 0.021 | volasertib -0.037 | epoxomicin -0.022 | [10] 0.066 | [11] 0.036 | [12] -0.093 | [13] -0.128

BRIP1 (UniProt Q9BX63)
inactive: [1] -0.049 | [2] -0.007 | [3] -0.009 | [4] -0.03 | Nexturastat A 0.23 | vemurafenib 0.184 | [5] 0.045 | givinostat 0.004 | barasertib -0.162 | [7] -0.067 | volasertib 0.008 | [8] -0.004 | epoxomicin -0.008 | [9] -0.16 | [10] -0.122 | [11] -0.068 | rosiglitazone 0.044 | [12] 0.041 | [13] -0.084

ANK2 (UniProt Q01484)
inactive: [1] -0.11 | [2] -0.031 | [3] 0.019 | [4] 0.026 | vemurafenib -0.026 | [5] 0.012 | [6] 0.053 | givinostat -0.047 | barasertib 0.031 | [7] 0.049 | volasertib -0.071 | [8] -0.003 | [9] -0.1 | [10] 0.122 | [11] -0.018 | rosiglitazone 0.03 | [12] -0.128 | [13] -0.223

ARRDC1 (UniProt Q8N5I2)
inactive: [1] -0.061 | [2] 0 | [3] 0.071 | Nexturastat A 0.021 | vemurafenib 0.048 | [5] 0.039 | [6] 0.023 | givinostat 0.136 | barasertib -0.179 | [7] -0.063 | volasertib -0.137 | [8] -0.09 | epoxomicin -0.057 | [9] 0.09 | [10] 0 | [11] 0.023 | rosiglitazone -0.072 | [12] -0.038 | [13] 0.027

ALDH2 isoform 2 (UniProt P05091)
inactive: [1] 0.075 | [2] -0.049 | [3] -0.106 | Nexturastat A -0.103 | vemurafenib -0.023 | [5] -0.141 | barasertib 0.099 | [7] 0.183 | volasertib 0.033 | epoxomicin -0.176 | [10] -0.014 | [11] -0.015 | rosiglitazone 0.19 | [13] -0.072

ARMC8 (UniProt Q8IUR7)
inactive: [1] 0.017 | [2] 0.039 | [3] -0.049 | [4] 0.006 | Nexturastat A -0.002 | vemurafenib -0.017 | [5] 0.027 | [6] 0.065 | givinostat 0 | barasertib -0.025 | [7] -0.055 | volasertib -0.14 | [8] 0.053 | epoxomicin -0.008 | [9] -0.005 | [10] 0.003 | [11] -0.007 | rosiglitazone -0.029 | [12] 0.053 | [13] 0.043

ARL4A (UniProt P40617)
inactive: [6] 0.078 | barasertib 0.057 | rosiglitazone 0.063

AP4S1 (UniProt Q9Y587)
inactive: [1] 0.033 | [3] -0.017 | [4] -0.007 | Nexturastat A -0.097 | vemurafenib 0.107 | [5] 0.02 | [6] 0.102 | givinostat 0 | barasertib -0.008 | [7] -0.117 | volasertib -0.321 | [8] 0.059 | epoxomicin -0.006 | [9] -0.056 | [11] 0.027 | rosiglitazone 0.024 | [12] 0.078

ACVR1 (UniProt Q04771)
Sequence of UniProt Q04771 (Q04771 whole entry, looked up): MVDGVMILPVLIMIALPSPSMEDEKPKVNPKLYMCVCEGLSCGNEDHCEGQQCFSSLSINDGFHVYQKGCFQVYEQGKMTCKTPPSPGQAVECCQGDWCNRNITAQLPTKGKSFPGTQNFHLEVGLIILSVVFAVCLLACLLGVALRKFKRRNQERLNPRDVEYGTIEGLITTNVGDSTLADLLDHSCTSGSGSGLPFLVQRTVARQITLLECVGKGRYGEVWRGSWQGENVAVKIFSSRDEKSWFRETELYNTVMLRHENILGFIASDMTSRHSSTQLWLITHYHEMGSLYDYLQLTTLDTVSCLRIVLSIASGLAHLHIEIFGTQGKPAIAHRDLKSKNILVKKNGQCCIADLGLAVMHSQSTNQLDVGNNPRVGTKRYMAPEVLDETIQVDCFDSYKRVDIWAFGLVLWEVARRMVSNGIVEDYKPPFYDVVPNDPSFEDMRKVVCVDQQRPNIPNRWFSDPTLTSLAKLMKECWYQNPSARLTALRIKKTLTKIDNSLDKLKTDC
active: [13] 0.925
inactive: [1] -0.194 | [3] 0.011 | Nexturastat A 0.037 | vemurafenib 0.015 | [5] 0.017 | [6] -0.149 | givinostat 0.031 | [7] -0.104 | volasertib -0.2 | epoxomicin 0.16 | [9] -0.036 | [10] 0.065 | [11] -0.095 | [12] -0.111

ADD2 isoform 9 (UniProt P35612)
inactive: [1] 0.191 | [2] 0.065 | [3] -0.067 | [5] -0.114 | [6] 0.079 | barasertib 0.047 | volasertib -0.1 | rosiglitazone 0.196

ADD1 isoform 4 (UniProt P35611)
inactive: [4] 0.098 | Nexturastat A 0.024 | barasertib 0.03 | epoxomicin -0.431 | [10] -0.001 | rosiglitazone -0.077 | [13] 0.086

ADAMTS5 (UniProt Q9UNA0)
Sequence of UniProt Q9UNA0 (Q9UNA0 whole entry, looked up): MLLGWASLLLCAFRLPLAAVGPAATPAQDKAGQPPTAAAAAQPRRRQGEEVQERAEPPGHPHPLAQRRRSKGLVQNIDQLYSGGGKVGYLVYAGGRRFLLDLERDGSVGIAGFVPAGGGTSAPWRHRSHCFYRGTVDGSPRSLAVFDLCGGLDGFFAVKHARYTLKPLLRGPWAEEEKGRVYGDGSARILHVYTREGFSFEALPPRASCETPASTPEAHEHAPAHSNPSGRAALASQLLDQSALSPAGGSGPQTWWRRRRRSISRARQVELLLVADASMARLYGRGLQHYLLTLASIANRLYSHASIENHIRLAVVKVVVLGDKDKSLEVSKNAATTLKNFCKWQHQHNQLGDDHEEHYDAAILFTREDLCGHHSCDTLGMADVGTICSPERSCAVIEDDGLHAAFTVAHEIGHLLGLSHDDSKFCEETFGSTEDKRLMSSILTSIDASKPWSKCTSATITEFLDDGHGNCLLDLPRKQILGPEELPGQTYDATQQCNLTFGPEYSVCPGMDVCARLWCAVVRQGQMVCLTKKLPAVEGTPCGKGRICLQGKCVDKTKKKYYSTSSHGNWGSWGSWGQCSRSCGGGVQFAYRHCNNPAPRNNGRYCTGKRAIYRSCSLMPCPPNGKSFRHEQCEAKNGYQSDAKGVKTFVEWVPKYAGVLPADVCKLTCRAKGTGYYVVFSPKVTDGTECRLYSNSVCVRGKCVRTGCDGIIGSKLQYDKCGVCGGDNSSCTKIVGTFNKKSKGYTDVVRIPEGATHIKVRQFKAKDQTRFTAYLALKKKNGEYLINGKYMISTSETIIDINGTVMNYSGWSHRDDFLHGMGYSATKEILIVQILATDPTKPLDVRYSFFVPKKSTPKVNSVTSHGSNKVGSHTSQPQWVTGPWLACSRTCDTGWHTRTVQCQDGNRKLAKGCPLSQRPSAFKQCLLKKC
inactive: [1] -0.171 | [2] -0.022 | [4] -0.164 | vemurafenib -0.095 | [6] -0.572 | givinostat 0.222 | barasertib 0.02 | [7] 0.011 | [8] -0.211 | [9] -0.092 | [10] -0.16 | [11] 0.045 | rosiglitazone -0.035 | [12] -0.018 | [13] -0.039

AKNA (UniProt Q7Z591)
Sequence of UniProt Q7Z591 (Q7Z591 whole entry, looked up): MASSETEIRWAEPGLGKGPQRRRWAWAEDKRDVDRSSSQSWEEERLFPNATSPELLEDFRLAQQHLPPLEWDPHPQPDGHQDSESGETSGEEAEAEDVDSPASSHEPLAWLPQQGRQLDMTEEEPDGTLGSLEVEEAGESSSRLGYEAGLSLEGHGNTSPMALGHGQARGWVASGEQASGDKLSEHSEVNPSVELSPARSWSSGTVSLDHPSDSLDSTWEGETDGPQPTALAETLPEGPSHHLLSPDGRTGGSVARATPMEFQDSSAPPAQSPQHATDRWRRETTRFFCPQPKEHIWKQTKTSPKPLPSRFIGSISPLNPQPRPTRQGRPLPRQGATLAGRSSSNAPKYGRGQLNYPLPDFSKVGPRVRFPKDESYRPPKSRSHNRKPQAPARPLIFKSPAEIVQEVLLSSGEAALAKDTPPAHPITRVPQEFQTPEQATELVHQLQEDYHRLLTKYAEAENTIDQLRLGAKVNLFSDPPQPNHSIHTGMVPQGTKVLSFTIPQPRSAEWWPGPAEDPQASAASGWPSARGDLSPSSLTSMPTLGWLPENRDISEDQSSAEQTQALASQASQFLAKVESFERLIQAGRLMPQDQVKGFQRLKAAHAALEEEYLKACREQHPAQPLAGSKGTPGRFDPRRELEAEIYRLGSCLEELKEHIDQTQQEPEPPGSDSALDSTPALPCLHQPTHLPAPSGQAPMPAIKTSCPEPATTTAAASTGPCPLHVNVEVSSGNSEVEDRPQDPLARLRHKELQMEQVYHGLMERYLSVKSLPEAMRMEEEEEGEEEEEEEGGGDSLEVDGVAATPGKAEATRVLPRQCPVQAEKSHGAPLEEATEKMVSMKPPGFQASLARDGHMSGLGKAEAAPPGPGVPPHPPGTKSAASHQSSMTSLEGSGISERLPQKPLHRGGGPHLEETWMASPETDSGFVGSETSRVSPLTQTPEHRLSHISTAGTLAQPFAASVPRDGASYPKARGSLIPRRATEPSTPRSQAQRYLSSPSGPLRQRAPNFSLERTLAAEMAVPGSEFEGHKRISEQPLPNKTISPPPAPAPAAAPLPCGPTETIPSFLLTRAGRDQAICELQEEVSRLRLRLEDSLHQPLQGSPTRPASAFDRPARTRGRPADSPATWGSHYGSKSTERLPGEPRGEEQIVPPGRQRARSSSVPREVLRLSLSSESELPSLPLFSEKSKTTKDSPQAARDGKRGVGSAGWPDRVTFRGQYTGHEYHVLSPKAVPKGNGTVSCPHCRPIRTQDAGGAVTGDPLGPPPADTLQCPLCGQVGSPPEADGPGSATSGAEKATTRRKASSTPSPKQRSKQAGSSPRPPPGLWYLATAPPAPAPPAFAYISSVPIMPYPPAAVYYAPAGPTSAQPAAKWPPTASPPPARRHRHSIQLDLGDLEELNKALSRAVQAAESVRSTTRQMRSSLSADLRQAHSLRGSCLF
inactive: [1] 0.079 | [3] -0.047 | [5] -0.02 | givinostat 0.177 | volasertib 0.015 | [9] 0.054

AFDN isoform 1 (UniProt P55196)
inactive: [1] 0.035 | [2] 0.083 | [4] 0.03 | Nexturastat A -0.164 | vemurafenib 0.342 | [6] 0.062 | givinostat 0.259 | barasertib -0.045 | [7] -0.019 | epoxomicin 0.064 | [9] -0.104 | [10] -0.075 | [11] -0.069 | rosiglitazone 0.104 | [12] 0.111 | [13] 0.062

BAP18 isoform 3 (UniProt Q8IXM2)
inactive: [6] 0.005 | givinostat 0.025 | [9] -0.028 | [10] 0.028 | [13] 0.2

ATRN (UniProt O75882)
Sequence of UniProt O75882 (O75882 whole entry, looked up): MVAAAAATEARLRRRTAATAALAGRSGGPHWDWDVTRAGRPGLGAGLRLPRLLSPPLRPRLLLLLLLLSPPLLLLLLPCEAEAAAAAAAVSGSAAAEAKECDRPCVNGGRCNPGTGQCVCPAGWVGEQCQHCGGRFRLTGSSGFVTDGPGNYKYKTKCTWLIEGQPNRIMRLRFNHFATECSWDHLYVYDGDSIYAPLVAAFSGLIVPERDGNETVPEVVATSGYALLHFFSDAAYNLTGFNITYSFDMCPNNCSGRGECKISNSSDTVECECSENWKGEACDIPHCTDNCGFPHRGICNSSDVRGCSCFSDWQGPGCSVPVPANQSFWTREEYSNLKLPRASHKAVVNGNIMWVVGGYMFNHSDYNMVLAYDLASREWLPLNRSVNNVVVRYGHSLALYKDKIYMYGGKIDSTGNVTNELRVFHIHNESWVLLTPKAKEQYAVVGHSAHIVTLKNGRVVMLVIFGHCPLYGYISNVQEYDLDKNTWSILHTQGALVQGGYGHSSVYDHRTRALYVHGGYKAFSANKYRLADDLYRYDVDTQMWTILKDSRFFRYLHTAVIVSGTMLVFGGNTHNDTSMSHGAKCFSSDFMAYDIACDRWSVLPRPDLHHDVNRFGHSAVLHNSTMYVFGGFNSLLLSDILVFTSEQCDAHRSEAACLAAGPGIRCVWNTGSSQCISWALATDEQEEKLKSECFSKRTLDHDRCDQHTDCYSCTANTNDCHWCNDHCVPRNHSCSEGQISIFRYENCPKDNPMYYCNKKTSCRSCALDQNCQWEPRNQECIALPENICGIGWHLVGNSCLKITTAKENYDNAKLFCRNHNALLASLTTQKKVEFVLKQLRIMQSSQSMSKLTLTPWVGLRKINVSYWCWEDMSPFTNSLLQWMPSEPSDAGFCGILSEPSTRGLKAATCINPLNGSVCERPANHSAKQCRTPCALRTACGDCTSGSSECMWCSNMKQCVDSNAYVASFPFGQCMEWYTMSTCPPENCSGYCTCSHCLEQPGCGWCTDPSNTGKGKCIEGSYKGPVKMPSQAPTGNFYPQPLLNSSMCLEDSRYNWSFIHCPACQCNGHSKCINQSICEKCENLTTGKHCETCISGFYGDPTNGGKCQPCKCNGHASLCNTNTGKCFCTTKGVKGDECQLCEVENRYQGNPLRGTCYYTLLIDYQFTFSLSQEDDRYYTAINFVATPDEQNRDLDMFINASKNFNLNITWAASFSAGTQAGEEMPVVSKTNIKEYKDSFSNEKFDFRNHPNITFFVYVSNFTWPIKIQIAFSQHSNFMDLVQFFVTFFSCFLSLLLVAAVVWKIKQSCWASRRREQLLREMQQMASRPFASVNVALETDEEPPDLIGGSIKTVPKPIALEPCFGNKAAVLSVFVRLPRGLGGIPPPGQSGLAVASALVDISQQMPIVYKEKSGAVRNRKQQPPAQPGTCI
inactive: [1] 0.037 | [3] -0.034 | [4] -0.061 | Nexturastat A -0.135 | vemurafenib -0.026 | [5] 0.054 | [6] -0.003 | givinostat 0.026 | barasertib -0.09 | [7] 0.029 | volasertib -0.094 | [8] -0.019 | epoxomicin 0.063 | [9] -0.1 | [10] 0.004 | [11] -0.01 | rosiglitazone -0.096 | [12] 0.095 | [13] 0.121
